Data: PubChem BioAssay (NCI)
Compounds without any hit were thinned out: in the full panel of roughly 79,000, 15% have a hit. The source made the active and inactive calls. Rule as the data show it: active = growth inhibition above about 70%; inactive = the rest.

assay: NCI Yeast Anticancer Drug Screen. Data for the rad50 strain (AID 155);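 also: 0% = growth of vehicle-only cultures of the same strain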; conditions: S. cerevisiae rad50 strain growth inhibition; at 5.0 µM (retest, dose inferred, filed as 0.5); stronger effect = higher value
Outline: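 Compounds were tested on a yeast strain with an engineered DNA damage repair alteration; the reported value is growth inhibition normalised to vehicle treatment.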

Structure (SMILES)	growth inhibition
Nc1ncnc(N2CCOCC2)c1N	-1% (inactive)
CN(C)c1ccc2c(NCCCCCCNc3ccnc4cc(N(C)C)ccc34)ccnc2c1	10% (inactive)
CC(C)N=Cc1cc(Br)cc(Br)c1O.CC(C)N=Cc1cc(Br)cc(Br)c1O.[Co]	93% (active)
O=C1c2ccc(O)cc2C(=O)c2c1ccc(O)c2O	28% (inactive)
COc1cc2c[n+](C)c3c4cc(OC)c(OCc5ccccc5)cc4c(OCc4ccccc4)cc3c2cc1OC	33% (inactive)
O=C(Nc1ccc(Cl)cc1)OCC1C2C=CC(C2)C1CO (stereo not given)	6% (inactive)
Cn1nc(-c2ccccc2NC(=O)C(F)(F)F)c(=O)n(C)c1=S	-3% (inactive)
OCc1c2c(cc3c1CC1(C3)Cc3cc4c(c(CO)c3C1)CCC4)CCC2	30% (inactive)
O=C(C[n+]1ccccc1)N=N/C(C(=O)Nc1c(Cl)c(O)c2ccccc2c1O)=C1/C(=O)Oc2cc(O)ccc2C1=O	15% (inactive)
Cc1cc(Cl)c(O)c(-c2cc(-c3ccccc3O)c(C#N)c(N)n2)c1	4% (inactive)
CCCCNc1ncc(OCC)c(NCCCC)n1	1% (inactive)
C#CCCCCCOC(=O)c1cc([N+](=O)[O-])cc([N+](=O)[O-])c1	97% (active)
C=C(C)C1(C(=O)OCC(Cl)(Cl)Cl)NC(=O)C(NC(=O)COc2ccccc2)=CO1 (stereo not given)	26% (inactive)
Cc1ccc(SCC#CC#CCS(=O)c2ccc(C)cc2)cc1 (stereo not given)	100% (active)
CCCCCCCCCCCCCCCC1C(N)C(=O)N(C)N1C (stereo not given)	-33% (inactive)
O=c1c(O)cc2c(O)oc3c(=O)c(O)c(O)c4c(O)oc1c2c43	58% (inactive)
CCCCN(CCCC)CCNc1ccc(NS(=O)(=O)c2ccccc2)c2sc3ccccc3c(=O)c12	43% (inactive)
CCOC(=O)CC(N)CC(=O)OCC	-142% (inactive)
O=c1cc(Cl)c(Cl)nn1-c1ccccc1	9% (inactive)
CC(=O)Nc1ccc(-c2ccccc2)cc1[N+](=O)[O-]	-3% (inactive)

Structure (SMILES)	growth inhibition
O=C1OC(c2ccccc2)N/C1=C\c1ccc2c(c1)OCO2 (stereo not given)	34% (inactive)
CCOc1c(N=Nc2ccc(Cl)cc2)c(-c2ccccc2)nn1C(=S)S	4% (inactive)
BrCN(CBr)c1ccc2c(c1)Cc1cc(Br)ccc1-2	4% (inactive)
COc1cc(NCCCCCCCC2CCCCN2)c2ncccc2c1 (stereo not given)	-1% (inactive)
Cc1cc(Br)cc(C)c1NC(=O)C(=O)C(C(=O)c1ccc2ccccc2c1)C1OC(=O)c2ccccc21 (stereo not given)	4% (inactive)
O=Cc1cc2c(s1)C(=O)c1sccc1C2=O	93% (active)
C=C1CC2(CC(C(C)C)CCC2C)OC1=O (stereo not given)	14% (inactive)
CCSC(=Nc1nc2ccc(NC(C)=O)cc2s1)SCC	5% (inactive)
CCOc1ccc2c(c1)n([O-])c1cc(Br)ccc1[n+]2=O	95% (active)
CCCCC(CCCC)=NNC(=S)SC	4% (inactive)
COc1ccc2c(c1)CCc1c(CO)c(COC(=O)NC(C)C)n(C)c1-2	87% (active)
CSc1cc2c(cc1N)Cc1ccccc1-2	3% (inactive)
O=C1C=C(c2ccccc2)OC(c2ccccc2)C1 (stereo not given)	-150% (inactive)
CCOc1ccc2nc([NH-])sc2c1.CCOc1ccc2nc([NH-])sc2c1.[Cl][Pt+2][Cl]	-1% (inactive)
Cc1nc2c(Cl)nc(Cl)nc2s1	-10% (inactive)
Cc1cc(O)n(Cc2ccccc2)c(=O)c1	-151% (inactive)
NCCC1=CCCCC1	1% (inactive)
CCOC(=O)/C(=C\n1c(=O)sc2ccccc21)C(=O)c1ccccc1	18% (inactive)
Cc1ccc(S(=O)(=O)Nc2ccccc2C=O)cc1	17% (inactive)
CC1COC(c2cn[nH]c2C(N)=O)C1O (stereo not given)	-7% (inactive)

same assay, conditions: S. cerevisiae rad50 strain growth inhibition; at 50.0 µM (retest, dose inferred, filed as 5.0); stronger effect = higher value

Structure (SMILES)	growth inhibition
Nc1ncnc(N2CCOCC2)c1N	-5% (inactive)
CN(C)c1ccc2c(NCCCCCCNc3ccnc4cc(N(C)C)ccc34)ccnc2c1	95% (active)
CC(C)N=Cc1cc(Br)cc(Br)c1O.CC(C)N=Cc1cc(Br)cc(Br)c1O.[Co]	99% (active)
O=C1c2ccc(O)cc2C(=O)c2c1ccc(O)c2O	97% (active)
COc1cc2c[n+](C)c3c4cc(OC)c(OCc5ccccc5)cc4c(OCc4ccccc4)cc3c2cc1OC	96% (active)
O=C(Nc1ccc(Cl)cc1)OCC1C2C=CC(C2)C1CO (stereo not given)	95% (active)
Cn1nc(-c2ccccc2NC(=O)C(F)(F)F)c(=O)n(C)c1=S	37% (inactive)
OCc1c2c(cc3c1CC1(C3)Cc3cc4c(c(CO)c3C1)CCC4)CCC2	94% (active)
O=C(C[n+]1ccccc1)N=N/C(C(=O)Nc1c(Cl)c(O)c2ccccc2c1O)=C1/C(=O)Oc2cc(O)ccc2C1=O	98% (active)
Cc1cc(Cl)c(O)c(-c2cc(-c3ccccc3O)c(C#N)c(N)n2)c1	75% (active)
CCCCNc1ncc(OCC)c(NCCCC)n1	-1% (inactive)
C#CCCCCCOC(=O)c1cc([N+](=O)[O-])cc([N+](=O)[O-])c1	99% (active)
C=C(C)C1(C(=O)OCC(Cl)(Cl)Cl)NC(=O)C(NC(=O)COc2ccccc2)=CO1 (stereo not given)	66% (inactive)
Cc1ccc(SCC#CC#CCS(=O)c2ccc(C)cc2)cc1 (stereo not given)	98% (active)
CCCCCCCCCCCCCCCC1C(N)C(=O)N(C)N1C (stereo not given)	96% (active)
O=c1c(O)cc2c(O)oc3c(=O)c(O)c(O)c4c(O)oc1c2c43	96% (active)
CCCCN(CCCC)CCNc1ccc(NS(=O)(=O)c2ccccc2)c2sc3ccccc3c(=O)c12	96% (active)
CCOC(=O)CC(N)CC(=O)OCC	-157% (inactive)
O=c1cc(Cl)c(Cl)nn1-c1ccccc1	80% (active)
CC(=O)Nc1ccc(-c2ccccc2)cc1[N+](=O)[O-]	4% (inactive)

Structure (SMILES)	growth inhibition
O=C1OC(c2ccccc2)N/C1=C\c1ccc2c(c1)OCO2 (stereo not given)	53% (inactive)
CCOc1c(N=Nc2ccc(Cl)cc2)c(-c2ccccc2)nn1C(=S)S	91% (active)
BrCN(CBr)c1ccc2c(c1)Cc1cc(Br)ccc1-2	-4% (inactive)
COc1cc(NCCCCCCCC2CCCCN2)c2ncccc2c1 (stereo not given)	95% (active)
Cc1cc(Br)cc(C)c1NC(=O)C(=O)C(C(=O)c1ccc2ccccc2c1)C1OC(=O)c2ccccc21 (stereo not given)	38% (inactive)
O=Cc1cc2c(s1)C(=O)c1sccc1C2=O	99% (active)
C=C1CC2(CC(C(C)C)CCC2C)OC1=O (stereo not given)	38% (inactive)
CCSC(=Nc1nc2ccc(NC(C)=O)cc2s1)SCC	96% (active)
CCOc1ccc2c(c1)n([O-])c1cc(Br)ccc1[n+]2=O	93% (active)
CCCCC(CCCC)=NNC(=S)SC	85% (active)
COc1ccc2c(c1)CCc1c(CO)c(COC(=O)NC(C)C)n(C)c1-2	90% (active)
CSc1cc2c(cc1N)Cc1ccccc1-2	71% (active)
O=C1C=C(c2ccccc2)OC(c2ccccc2)C1 (stereo not given)	-112% (inactive)
CCOc1ccc2nc([NH-])sc2c1.CCOc1ccc2nc([NH-])sc2c1.[Cl][Pt+2][Cl]	-1% (inactive)
Cc1nc2c(Cl)nc(Cl)nc2s1	98% (active)
Cc1cc(O)n(Cc2ccccc2)c(=O)c1	34% (inactive)
NCCC1=CCCCC1	95% (active)
CCOC(=O)/C(=C\n1c(=O)sc2ccccc21)C(=O)c1ccccc1	24% (inactive)
Cc1ccc(S(=O)(=O)Nc2ccccc2C=O)cc1	54% (inactive)
CC1COC(c2cn[nH]c2C(N)=O)C1O (stereo not given)	13% (inactive)
